Several values for one entry are separate records, joined by “and”; a condition that tells them apart may be missing. Identical values can stand only once. Inconclusive results are not listed. The source holds several records for some structures; these can differ, active in one and inactive in another. Activity calls are given as the source filed them. Unless noted, the call rests on the fitted dose curve; in most records, active means well fitted curve in the direction sought with a large enough effect in the repeat runs; inconclusive means weak or mixed curves; inactive means no such curve, though single readings can be large; an effect the other way counts as inactive or inconclusive.

A short description of test [1]: qHTS assay to identify small molecule agonists of the vitamin D receptor (VDR) signaling pathway - cell viability counter screen (AID 743224). Further: nearly all actives have a fitted effect of over 50% in size. Further: potency means the concentration at half of the fitted maximal effect. The method, boiled down: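 Cells: VDR-bla, 2,000/well, settled 4 h. Treatment: compounds in DMSO, 16 h, 37C/5% CO2. Readout: CellTiter-Glo luminescence after 30 min RT.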
In general terms: Quantitative high-throughput screening tests each substance at several concentrations.

The nature of test [2]: qHTS assay to identify small molecule antagonists of the vitamin D receptor (VDR) signaling pathway - cell viability counter screen (AID 743225). Further: nearly all actives have a fitted effect of over 50% in size. Further: potency means the concentration at half of the fitted maximal effect. The gist of the method: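 In this counter screen, VDR-bla HEK 293T cells receive test compound plus 3 nM final calcitriol for 16 h at 37C. Room-temperature steps of 2 h with the beta-lactamase substrate, then 30 min with CellTiter-Glo, precede the luminescence read.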

Test [3] is described as follows: qHTS assay to identify small molecule agonists of the endoplasmic reticulum stress response signaling pathway (AID 1159516; active means well fitted activation curve with a large enough effect in the signal ratio in the repeat runs, not every such curve was filed as active; the % refers to the signal ratio; further: potency means the concentration at half of the fitted maximal effect; on activation: on the % scale 0 is the no-effect control and ±100 the full control effect). The gist of the method:
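Cells are seeded at 1,500 per well and incubated overnight. Compounds in DMSO are added for 5 hr at 37 C, then beta-lactamase FRET substrate for 2 hr at room temperature, and fluorescence at 460 and 530 nm is measured.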

The nature of test [4]: qHTS assay to identify small molecule agonists of the endoplasmic reticulum stress response signaling pathway - cell viability counter screen (AID 1159517; calls by dose curve; further: nearly all actives have a fitted effect of over 50% in size; further: potency means the concentration at half of the fitted maximal effect). The method, boiled down: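 Cytotoxicity of test compounds toward ESRE-bla HeLa cells was assessed after 5 hr exposure. The luminescent CellTiter-Glo signal was measured 30 min after reagent addition.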
Test [5] is described as follows: qHTS assay to identify small molecule antagonists of the retinoid-related orphan receptor gamma (ROR-gamma) signaling pathway - cell viability counter screen (AID 1159520). Further: nearly all actives have a fitted effect of over 50% in size. Further: potency means the concentration at half of the fitted maximal effect. The gist of the method: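 Tet-on ROR gamma CHO cells (1,000/well) were plated 4 hr, given compounds in DMSO for 2 hr at 37 C, then induced with 1 uM final doxycycline for 16 hr. Viability was read as ATP by CellTiter-Glo luminescence after 30 min.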

In test [6] the target is Nuclear receptor ROR-gamma (Homo sapiens) (UniProt P51449). As to the kind of experiment: qHTS assay to identify small molecule antagonists of the retinoid-related orphan receptor gamma (ROR-gamma) signaling pathway (AID 1159521; further: nearly all actives have a fitted effect of over 50% in size; further: potency means the concentration at half of the fitted maximal effect). The method, boiled down:
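Screening format: cell-based luciferase reporter in CHO cells with doxycycline-inducible RORγ. Compound pre-exposure lasts 2 h, doxycycline is 1 uM final, induction runs 16 h at 37 C, and ONE-Glo luminescence is read.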

Test [7] is described as follows: qHTS assay to identify small molecule agonists of the AP-1 signaling pathway - cell viability counter screen (AID 1159525; calls by dose curve; further: nearly all actives have a fitted effect of over 55% in size; further: potency means the concentration at half of the fitted maximal effect). The method, boiled down:
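Each titration point was normalised to DMSO and tetra n-octyl ammonium bromide controls. The read was Cell Titer Glo luminescence after 30 min at RT, following 5 h compound exposure of ME-180 AP-1-bla cells at 37 °C.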

A short description of test [8]: qHTS assay to identify small molecule agonists of the AP-1 signaling pathway (AID 1159526; calls by dose curve; further: on the % scale 0 is the no-effect control and ±100 the full control effect).
Test [9] deals with Retinoic acid receptor RXR-alpha (Homo sapiens) (UniProt P19793). Kind of test: qHTS assay to identify small molecule agonists of the RXR signaling pathway (AID 1159527; calls by dose curve; further: nearly all actives have a fitted effect of over 35% in size; further: potency means the concentration at half of the fitted maximal effect; on activation: on the % scale 0 is the no-effect control and ±100 the full control effect). The method, boiled down:
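Fluorescence ratio readout (460 vs 530 nm) from GeneBLAzer RXR-alpha HEK 293T cells after 16 hr compound treatment; cells seeded 5 hr beforehand in low-serum, charcoal-stripped medium.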

Test [10] is described as follows: qHTS assay to identify small molecule agonists of the RXR signaling pathway - cell viability counter screen (AID 1159529). Further: nearly all actives have a fitted effect of over 50% in size. Further: potency means the concentration at half of the fitted maximal effect. The gist of the method: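 Viability read-out for the RXR-alpha agonist qHTS: luminescent CellTiter-Glo signal after 30 min at RT. HEK 293T bla reporter cells, 2% charcoal-stripped FBS, 16 hr compound incubation; tetraoctyl ammonium bromide as cytotoxic control.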

The nature of test [11]: qHTS assay to identify small molecule antagonists of the retinoid acid receptor (RAR) signaling pathway - cell viability counter screen (AID 1159551). Further: nearly all actives have a fitted effect of over 35% in size. Further: potency means the concentration at half of the fitted maximal effect. The gist of the method:
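Cells (C3RL4) are plated, incubated overnight, dosed with compound in DMSO, then given retinol at 1 uM final. After 6 h at 37 C, CellTiter-Glo is added and luminescence read following 30 min at room temperature.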

Test [12] can be described thus: qHTS assay to identify small molecule antagonists of the retinoic acid receptor (RAR) signaling pathway (AID 1159552; further: nearly all actives have a fitted effect of over 50% in size; further: potency means the concentration at half of the fitted maximal effect). The gist of the method:
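Using a RARE-driven luciferase construct in C3RL4 cells, retinol at 1 uM final provided the agonist stimulus while compounds were co-applied. After 6 hours at 37 C, luminescence was recorded to flag inhibitors of retinol signaling.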

Test [13] is described as follows: qHTS assay to identify small molecule agonists of the retinoic acid receptor (RAR) signaling pathway (AID 1159553). Further: potency means the concentration at half of the fitted maximal effect. The method, boiled down: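 Seed C3RL4 reporter cells at 1,000 per well and incubate overnight at 37 C. Add compounds in DMSO, incubate 6 hr. Add luciferase reagent, wait 30 min at room temperature, read luminescence.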
Test [14] in a line: qHTS assay to identify small molecule antagonists of the estrogen related receptor (ERR) signaling pathway - cell viability counter screen (AID 1224818). Further: series mostly up to about 46 µM; on the % scale 0 is the no-effect control and ±100 the full control effect. The gist of the method:
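ERR cells, 2,000/well; 6 h settle at 37 C/5% CO2; compound pin transfer (DMSO); 17.5 h at 37 C; CellTiter-Fluor, 30 min, fluorescence read.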

Test [15] can be described thus: qHTS assay to identify small molecule antagonists of the estrogen related receptor signaling pathway with the pleiotropic PPARgamma coactivator (PGC) cell viability counter screen (AID 1224822; further: potency means the concentration at half of the fitted maximal effect;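 further: viability read after 17.5 h compound exposure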). The gist of the method:
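Multiplexed viability counter screen run in PGC/ERR cells treated with compounds for 17.5 h at 37 C; live-cell protease signal measured by CellTiter-Fluor fluorescence.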

Chain of Retinoic acid receptor RXR-alpha (Homo sapiens) (P19793 whole entry, looked up): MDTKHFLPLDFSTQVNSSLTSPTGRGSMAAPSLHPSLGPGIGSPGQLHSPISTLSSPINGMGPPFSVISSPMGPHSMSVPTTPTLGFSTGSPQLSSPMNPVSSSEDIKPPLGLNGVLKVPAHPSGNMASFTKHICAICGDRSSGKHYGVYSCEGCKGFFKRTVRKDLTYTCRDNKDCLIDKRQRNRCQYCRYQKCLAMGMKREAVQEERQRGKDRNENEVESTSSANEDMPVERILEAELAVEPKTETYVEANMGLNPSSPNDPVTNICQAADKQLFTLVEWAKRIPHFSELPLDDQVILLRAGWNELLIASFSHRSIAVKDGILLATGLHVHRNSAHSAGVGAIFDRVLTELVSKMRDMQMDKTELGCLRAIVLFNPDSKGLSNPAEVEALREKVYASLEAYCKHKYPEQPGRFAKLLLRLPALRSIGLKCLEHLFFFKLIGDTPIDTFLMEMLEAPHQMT

As to `CCCCOC(=O)c1ccc(O)cc1`, the Potency entry in test [1], in test [2], in test [3], in test [4], in test [5] and in test [6] was “inactive” in each case. Further, the Potency result in [7], in [8], in [9], in test [10], in [11] and in test [12] was “inactive” throughout. Further, the Potency in test [13] was 27.3 µM (active).
Regarding `COc1ccc(C(Cl)=C(c2ccc(OC)cc2)c2ccc(OC)cc2)cc1`, the Potency result in test [1], in test [2], in test [3], in test [4], in [5] and in test [7] was “inactive” each time. Also, the Potency entry in test [8], in test [9], in test [10], in [11], in test [12] and in [13] was “inactive” each time. Besides, in test [6], the Potency was 19.2 µM (active).
Turning to `CCCCCCc1ccc(O)cc1O`, the Potency is 38.9 µM (active) and inactive in test [1]; 49 µM (active) in test [2]; 61.3 µM (active) and inactive in [5]; 43.8 µM (active) and inactive in [7]; 49.1 µM (active) and 54.9 µM (active) in test [10]. For the same molecule, the Potency result in test [3], in test [4], in test [6], in test [9], in [11] and in test [12] was “inactive” throughout. Besides, the Potency result in [13] is “inactive”.
Turning to `O=C1OC2(c3ccccc31)c1cc(Br)c(O)c(Br)c1Oc1c2cc(Br)c(O)c1Br`, the Potency result in test [1], in test [2], in [4], in [5], in test [6] and in test [7] was “inactive” each time. Further, the Potency result in test [8], in test [10], in [11], in test [12] and in test [13] was “inactive” throughout.
Consider `CN(C)C(=S)SC(=S)N(C)C`, for which the Potency in test [1] was 1.26 µM (active) and 692 nM (active) and 1.06 µM (active); in test [5], 2.37 µM (active); in test [6] it was 703 nM (active) and 770 nM (active) and 1.06 µM (active); in [7], 11.2 µM (active) and 5.49 µM (active) and 16.9 µM (active); in test [10] it was 5.02 µM (active) and 3.89 µM (active) and 1.9 µM (active); in [11] it was 48.6 µM (active). The Potency in [12] was 1.77 µM (active) and 1.93 µM (active) and 2.37 µM (active); in [13], 0.668 µM (active). Besides, the Potency result in test [2] and in [4] was “inactive” throughout.
On to `OC[C@H]1O[C@H](O[C@]2(CCl)O[C@H](CCl)[C@@H](O)[C@@H]2O)[C@H](O)[C@@H](O)[C@H]1Cl`, for which the Potency result in test [1], in test [2], in test [3], in test [4], in test [5] and in test [6] was “inactive” in each case. For the same molecule, the Potency entry in test [7], in [8], in test [9], in test [10] and in test [11] was “inactive” throughout.
Take `O=C1NS(=O)(=O)c2ccccc21`: the Potency entry in test [1], in test [2], in [3], in [4], in test [5] and in test [6] was “inactive” each time. In addition, the Potency result in test [7], in test [8], in [10], in [11] and in test [13] was “inactive” throughout.
As to `CC(=O)Nc1c(I)c(NC(C)=O)c(I)c(C(=O)O)c1I`, the Potency result in test [3], in test [4], in test [5], in test [6], in test [7] and in [8] was “inactive” each time. The Potency result in [9], in [10], in [11] and in test [13] was “inactive” each time.
For `COc1ccc(CN(CCN(C)C)c2ccccn2)cc1`, the Potency entry in test [1], in [2], in [3], in [4], in test [5] and in test [6] was “inactive” each time. Further, the Potency result in test [7], in test [9], in test [11], in [12], in test [13] and in test [15] was “inactive” each time. In addition, in test [10], the Potency was 40.2 µM (active) and inactive. Moreover, in [14], the outcome was inactive.
Consider `CC/C(=C(\c1ccccc1)c1ccc(OCCN(C)C)cc1)c1ccccc1`, for which the Potency entry in [2] was “inactive and 15.6 µM (active) and 21.3 µM (active)”; in test [4], 49 µM (active) [middle of 4 runs]; in [5], 61.1 µM (active) [middle of 4 runs]; in test [6], 27.5 µM (active) [middle of 5 runs]; in test [7], 23.9 µM (active) [middle of 5 runs]; in [10] it was 15.5 µM (active) [middle of 5 runs]. Besides, the Potency in test [11] is 61.5 µM (active) and 61.1 µM (active) and 54.9 µM (active); in [12], 54.4 µM (active) [middle of 5 runs]; in [15] it was 27.6 µM (active).
For the molecule `Nc1ccc(S(N)(=O)=O)cc1`, the Potency entry in [1], in test [2], in [3], in test [4], in test [5] and in test [7] was “inactive” in each case. The Potency entry in test [8], in test [10] and in test [11] was “inactive” throughout. In test [9], the Potency is 5.52 µM (active) and inactive.
For `O=C1NC(=O)C(c2ccccc2)(c2ccccc2)N1`, the Potency entry in test [1], in test [2], in [3], in [4], in test [5] and in test [6] was “inactive” each time. Further, the Potency result in test [7], in test [8], in [9], in test [10], in test [11] and in test [15] was “inactive” each time. The result in [14] was inactive.
Turning to `Cc1cc(=O)oc2cc(O)ccc12`, the Potency entry in test [1], in test [2], in test [4], in test [5], in [7] and in [8] was “inactive” throughout. Besides, the Potency result in test [10] and in test [11] was “inactive” throughout. In addition, the Potency in [3] is 49 µM (active) and 19 µM (active); in [9], 43.6 µM (active).
For `CN1CCc2cccc3c2[C@H]1Cc1ccc(O)c(O)c1-3`, the Potency in [1] was 49.5 µM (active) and 16.3 µM (active) and 26.6 µM (active); in test [2] it was 49.5 µM (active) and 11.5 µM (active); in [5] it was 69.3 µM (active); in [6], 27.6 µM (active) and 20.4 µM (active) and inactive; in test [10], 18.3 µM (active); in [11] it was 69.3 µM (active). In addition, the Potency result in test [3], in test [4], in [7], in [8] and in test [9] was “inactive” in each case.

(Values after PubChem BioAssay (Tox21).)
